Assay results as given in PubChem BioAssay (NCATS).
Results filed as inconclusive are left out. Entries that show only a call come without a potency. Activity calls are given as the source filed them. The call rests on the fitted dose curve; in most records, active means well fitted inhibition curve with a large enough effect; inconclusive means small, poorly fitted or top-dose-only effect; inactive means no such curve, though single readings can be large or run the other way.

Columns and labels:
[1] = qHTS assay for measurement of the activity of small molecule inhibitors on Zika virus induced Caspase-3 activity in human iPSC derived neural progenitor cells (hNPCs) (AID 1224857); further: nearly all actives have a fitted effect of over 65% in size
How it was run: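 Cells were plated at 350 per well and grown 16 to 20 hours. Compound pretreatment lasted one hour, after which ZIKV (2 FFU/cell) was added for 6 hours. Percent inhibition was normalized between uninfected and infected controls.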

[2] = qHTS assay for measurement of the activity of small molecule inhibitors on Zika virus induced Caspase-3 activity in human astrocytoma cells (AID 1224859)
How it was run: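 Percent inhibition of virus-induced caspase-3/7 signal is calculated against uninfected and ZIKV-infected control cells. Cells are SNB-19, infected at 2 FFU/cell for 6 h after 1 h compound exposure.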

## CC(C)n1c(/C=C/[C@@H](O)C[C@@H](O)CC(=O)O)c(-c2ccc(F)cc2)c2ccccc21
[1]
  Potency: inactive
[2]
  outcome: inactive

## CCOc1ccccc1OCCN[C@H](C)Cc1ccc(OC)c(S(N)(=O)=O)c1
[1]
  Potency: inactive
[2]
  outcome: inactive

## O=C(NCCc1c[nH]c2ccccc12)c1cccnc1
[1]
  Potency: inactive
[2]
  outcome: inactive

## CCOCCn1c(N2CCCN(C)CC2)nc2ccccc21
[1]
  Potency: inactive
[2]
  outcome: inactive

## O=C1C(O)=C(O)C(=O)C(O)=C1O
[1]
  Potency: inactive
[2]
  outcome: inactive

## FC1(F)C(F)(F)C(F)(F)C2(F)C(F)(F)C(F)(F)C(F)(F)C(F)(F)C2(F)C1(F)F (centres undefined)
[1]
  Potency: inactive
[2]
  outcome: inactive

## Cc1c[nH]c2ccccc12
[1]
  Potency: inactive
[2]
  outcome: inactive

## CC(C)(Cc1c[nH]c2ccccc12)NCC(O)COc1ccccc1C#N (centres undefined)
[1]
  Potency: inactive
[2]
  outcome: inactive

## CCN(CC)CCNc1ccc(CO)c2sc3ccccc3c(=O)c12
[1]
  Potency: inactive
[2]
  outcome: inactive

## Cc1ccc(O)c([C@H](CCN(C(C)C)C(C)C)c2ccccc2)c1
[1]
  Potency: inactive
[2]
  outcome: inactive

## CCN(CC)CCNC(=O)COc1ccc(OC)cc1
[1]
  Potency: inactive
[2]
  outcome: inactive

## Clc1cccc(C(c2ccc3nc[nH]c3c2)n2ccnc2)c1 (centres undefined)
[1]
  Potency: inactive
[2]
  outcome: inactive

## O=C(O)Cc1csc(-c2ccc(Cl)cc2)n1
[1]
  Potency: inactive
[2]
  outcome: inactive

## CCN1CCCC(OC(=O)C(c2ccccc2)c2ccccc2)C1 (centres undefined)
[1]
  Potency: inactive
[2]
  outcome: inactive

## Cc1cc(NS(=O)(=O)c2ccc(N)cc2)nc(C)n1
[1]
  Potency: inactive
[2]
  outcome: inactive

## CC(C)(C)NC[C@H](O)COc1cccc2c1CCCC2=O
[1]
  Potency: inactive
[2]
  outcome: inactive

## FC(F)(F)C(F)(F)C(F)(F)C(F)(F)C(F)(F)C(F)(F)C(F)(F)C(F)(F)Br
[1]
  Potency: inactive
[2]
  outcome: inactive
